Source: PubChem BioAssay AID1347156 (National Center for Advancing Translational Sciences (NCATS), 2019)
Results filed as inconclusive are left out. Where a call stands in place of a potency, no number is given. Calls of active or inactive are those of the source. Calls come from the whole dose curve; as a rule, active = well fitted cell-killing curve with a large enough effect; inconclusive = small, poorly fitted or top-dose-only effect; inactive = flat fitted curve, though single readings scatter.

Test: DAPI mCherry counterscreen qHTS for Zika virus inhibitors; note: nearly all actives have a fitted effect of over 55% in size
Conditions: Vero cells, DAPI nuclear count cytotoxicity, imaging 48-72 h, infected with Zika reporter virus, MOI 1; series mostly up to 32.6 µM
Method in brief: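 Imaging read-out after fixation and Hoechst nuclear staining: percent infection from mCherry-positive cells (above 3 SD of negative controls) and nuclear counts. Setup: Vero cells pre-plated overnight, compound added, infected with ZIKV-mCherry (MOI 1), 48-72 hrs, 37 degrees C.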
Potency is the fitted concentration of half-maximal effect.

SMILES	Potency
CCCCCCCC/C=C\CCCCCCCC(=O)NCCc1ccc(O)c(O)c1	8.91 µM (active)
O=C(NCc1ccccc1Cl)c1ccc2c(O)c(S(=O)(=O)c3ccccc3)c(=O)[nH]c2c1	inactive
O=C(O)c1ccc(C2Nc3ccccc3-c3nnc(SCc4ccc(Cl)cc4)nc3O2)cc1 (stereo not given)	inactive
Cc1ccccc1NC(=O)Nc1ccc(CN2C(=O)N([C@@H](CC(C)C)C(=O)N[C@@H](CC(=O)O)c3ccccc3)C(=O)C2(C)C)cc1	7.08 µM (active)
Cc1cc(S(=O)(=O)Nc2ccc(C(=O)O)cc2)c(C)c(S(=O)(=O)c2ccc(Cl)cc2)c1	inactive
COc1cnc(-c2ccc(Cn3c(CC(C)(C)C(=O)O)c(SC(C)(C)C)c4cc(OC[C@@H]5Cc6ccccc6N5C(C)=O)ccc43)cc2)nc1	15.8 µM (active)
CO[C@H]1C[C@@H](O[C@@H]2/C(C)=C/C[C@@H]3C[C@@H](C[C@]4(CC[C@H](C)[C@@H](C5CCCCC5)O4)O3)OC(=O)[C@@H]3C=C(C)/C(=N/O)[C@H]4OC/C(=C\C=C\[C@@H]2C)[C@]43O)O[C@@H](C)[C@H]1O	11.2 µM (active)
Cc1cc(-c2ccc(N=Nc3ccc4c(S(=O)(=O)O)cc(S(=O)(=O)O)c(N)c4c3O)c(C)c2)ccc1N=Nc1ccc2c(S(=O)(=O)O)cc(S(=O)(=O)O)c(N)c2c1O	inactive
COc1cc(Nc2nc3ccccc3nc2NS(=O)(=O)c2ccc(NC(=O)c3ccc(OC)c(C)c3)cc2)cc(OC)c1	6.31 µM (active)
Cc1oc2c(cc(NS(=O)(=O)c3ccc(Cl)cc3)c3ccccc32)c1C(=O)OCc1ccccc1	inactive
O=c1c(O)c(Br)ccc2c(Br)c(O)c(O)c(O)c12	inactive
O=C(OCc1cc(=O)n2nc(C3CC3)sc2n1)c1ccc(NC(=O)c2ccccc2Cl)cc1	inactive
O=C(O)c1cc(-n2c(/C=C\c3ccc(F)cc3)nc3ccccc3c2=O)ccc1Cl	inactive
CC1CCC(C(=O)N(c2cc(C#CC(C)(C)C)sc2C(=O)O)C2CCC(O)CC2)CC1 (stereo not given)	25.1 µM (active)
O=C(O)c1cc(N(Cc2ccc(C3CCCCC3)cc2)C(=O)c2ccc(Oc3ccccc3)cc2)ccc1O	35.5 µM (active)
O=S(=O)(O)c1cc(O)c2c(N=Nc3ccc(Nc4ccccc4)c4c(S(=O)(=O)O)cccc34)cc(S(=O)(=O)O)cc2c1	inactive
COc1ccc(C(=O)Nc2ccc(C(=O)OCc3cc(=O)n4nc(C(C)C)sc4n3)cc2)cc1	inactive
CC(C)=CCCC1(C)C=Cc2c(O)c3c(c(CC=C(C)C)c2O1)OC12C(=CCCC1C(C)(C)O[C@@]2(C/C=C(\C)C(=O)O)C(=O)O)C3=O (stereo not given in full)	15.8 µM (active)
O=S(=O)(Nc1ccc(O)c(Sc2nc3ccccc3s2)c1)c1cc(Cl)ccc1Cl	35.5 µM (active)
O=S(=O)(Nc1ccc(Cl)cc1)c1ccc(NS(=O)(=O)c2ccc3c(c2)OCCO3)cc1	31.6 µM (active)
